Measured values: PubChem BioAssay (NCI)
Several values for one entry are separate records, joined by “and”; a condition that tells them apart may be missing. Equal entries are not always repeated. Compounds without any hit were thinned out: in the full panel of roughly 83,000, 20% have a hit.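 Compound tested at a single concentration for 48 hours in 96-well plates; a percent growth value below 10 was scored as active.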 Activity calls are given as the source filed them.

Columns and labels:
Assay in all cases: NCI-60 one-dose screen, 48 h (100 = growth as untreated, 0 = no growth, -100 = all killed)
Details in all cases: 10 µM unless noted
NCI-H23 lung = system: NCI-H23 lung
NCI-H226 lung = system: NCI-H226 lung
NCI-H322M lung = system: NCI-H322M lung
HOP-62 NSCLC = system: HOP-62 NSCLC
NCI-H460 lung = system: NCI-H460 lung
HOP-92 NSCLC = system: HOP-92 NSCLC
A549/ATCC NSCLC = system: A549/ATCC NSCLC
786-0 renal = system: 786-0 renal
COLO 205 colon = system: COLO 205 colon
NCI-H522 lung = system: NCI-H522 lung

Measured: growth

OCCSc1ccc(Cl)cc1
inactive: NCI-H23 lung 112% and 102% | NCI-H226 lung 116% and 99.3% | NCI-H322M lung 114% and 96% | HOP-62 NSCLC 108% and 76.1% | NCI-H460 lung 108% and 107% | HOP-92 NSCLC 101% and 97.7% | A549/ATCC NSCLC 104% and 97% | 786-0 renal 108% and 95.7% | COLO 205 colon 117% and 104%

O=C(O)C#Cc1ccc(Cl)cc1
inactive: NCI-H23 lung 109% | NCI-H226 lung 93.2% | NCI-H322M lung 111% | HOP-62 NSCLC 89.3% | NCI-H460 lung 105% | HOP-92 NSCLC 97.8% | NCI-H522 lung 87.2% | 786-0 renal 99.4% | COLO 205 colon 99.9%

O=C1CCC(=O)N1CC1CC2CCC1C2 (stereo not given)
inactive: NCI-H23 lung 92.7% and 102% | NCI-H226 lung 95.9% and 92.2% | NCI-H322M lung 104% and 80.5% | HOP-62 NSCLC 96.2% and 86.7% | NCI-H460 lung 107% and 102% | HOP-92 NSCLC 99.9% and 101% | A549/ATCC NSCLC 111% and 99.1% | 786-0 renal 98.5% and 97.6% | COLO 205 colon 117% and 92.5%

N=C(N=C(N)N)N1CCOCC1
inactive: NCI-H23 lung 103% and 90.8% | NCI-H226 lung 99.3% and 98.3% | NCI-H322M lung 95.4% and 112% | HOP-62 NSCLC 94.7% and 106% | NCI-H460 lung 99.8% and 102% | 786-0 renal 104% and 95.6% | COLO 205 colon 104% and 107%

CS(=O)(=O)OCC1NC(=O)C(COS(C)(=O)=O)NC1=O (stereo not given)
inactive: NCI-H23 lung 84% and 88.5% | NCI-H226 lung 96.2% and 99.2% | NCI-H322M lung 98.8% and 103% | HOP-62 NSCLC 106% and 118% | HOP-92 NSCLC 96.4% and 104% | NCI-H522 lung 51.3% and 50.6% | A549/ATCC NSCLC 78.3% and 96.4% | 786-0 renal 97.8% and 99.1% | COLO 205 colon 128% and 135%

Cc1ccc(S(=O)(=O)n2ccnc2)cc1
inactive: NCI-H23 lung 102% | NCI-H226 lung 93.5% | NCI-H322M lung 118% | HOP-62 NSCLC 106% | NCI-H460 lung 104% | HOP-92 NSCLC 97% | 786-0 renal 138% | COLO 205 colon 120%

CC(=O)Nc1ccc(OC(C)=O)cc1
6.06% (active) and 102% (inactive): A549/ATCC NSCLC
2.3% (active) and 98.6% (inactive): NCI-H460 lung
5.48% (active) and 98.2% (inactive): NCI-H226 lung
8.93% (active) and 111% (inactive): HOP-62 NSCLC
inactive: NCI-H23 lung 12% and 103% | NCI-H322M lung 29.5% and 112% | HOP-92 NSCLC 102% | 786-0 renal 11.4% and 99.9%
-81.3% (active) and 108% (inactive): COLO 205 colon

CC1(C)OC(=O)C(=Cc2ccc(C#N)cc2)C(=O)O1
inactive: NCI-H23 lung 104% | NCI-H226 lung 92.6% | NCI-H322M lung 113% and 103% | HOP-62 NSCLC 90.6% and 114% | NCI-H460 lung 107% and 101% | HOP-92 NSCLC 87.9% | A549/ATCC NSCLC 77.4% | 786-0 renal 104% and 98.1% | COLO 205 colon 103% and 105%

OCc1ccccc1F
inactive: NCI-H23 lung 88% | NCI-H226 lung 103% | NCI-H322M lung 105% | HOP-62 NSCLC 97.3% | NCI-H460 lung 48.1% | HOP-92 NSCLC 106% | 786-0 renal 101% | COLO 205 colon 92.3%

CC1NC(C)c2ccc3ccccc3c2O1 (stereo not given)
inactive: NCI-H23 lung 102% | NCI-H226 lung 102% | NCI-H322M lung 106% | HOP-62 NSCLC 108% | NCI-H460 lung 108% | HOP-92 NSCLC 101% | A549/ATCC NSCLC 106% | 786-0 renal 104% | COLO 205 colon 121%

OCc1cccc(F)c1
inactive: NCI-H23 lung 79.6% | NCI-H226 lung 104% | NCI-H322M lung 90.2% | HOP-62 NSCLC 100% | NCI-H460 lung 41.8% | HOP-92 NSCLC 118% | NCI-H522 lung 67.8% | 786-0 renal 103% | COLO 205 colon 90.1%

COc1ccc2oc3c(ccc[n+]3C)c(=O)c2c1
inactive: NCI-H23 lung 105% | NCI-H226 lung 98.3% | NCI-H322M lung 105% | HOP-62 NSCLC 80.5% | NCI-H460 lung 108% | HOP-92 NSCLC 94.7% | A549/ATCC NSCLC 84% | 786-0 renal 105% | COLO 205 colon 98.6%

CN1C2C=CC(=O)C1C1C(=O)N(c3ccccc3)C(=O)C12 (stereo not given)
inactive: NCI-H23 lung 96.7% | NCI-H226 lung 105% | NCI-H322M lung 98.4% | HOP-62 NSCLC 91.2% | NCI-H460 lung 80.6% | HOP-92 NSCLC 32.3% | A549/ATCC NSCLC 106% | 786-0 renal 93.5% | COLO 205 colon 99.9%

O=C(O)C1CSCN1 (stereo not given)
inactive: NCI-H23 lung 113% and 101% | NCI-H226 lung 113% and 98.5% | NCI-H322M lung 93.9% and 74.4% | HOP-62 NSCLC 99.8% and 96.2% | NCI-H460 lung 125% and 103% | A549/ATCC NSCLC 97.7% and 111% | 786-0 renal 90.2% and 101% | COLO 205 colon 103% and 104%

CN(C)C(=N)N=C(N)N
inactive: NCI-H23 lung 100% and 120% | NCI-H226 lung 110% and 133% | NCI-H322M lung 107% and 154% | HOP-62 NSCLC 95.5% and 99.5% | NCI-H460 lung 113% and 125% | HOP-92 NSCLC 114% and 122% | A549/ATCC NSCLC 99.8% and 118% | 786-0 renal 103% and 101% | COLO 205 colon 135%

CN(C=O)c1ccccc1
inactive: NCI-H23 lung 84.9% | NCI-H226 lung 75.3% | NCI-H322M lung 98.5% | HOP-62 NSCLC 92.3% | NCI-H460 lung 102% | HOP-92 NSCLC 84.2% | 786-0 renal 97.1% | COLO 205 colon 101%

CC(=O)Oc1ccc(C2(c3ccc(OC(C)=O)cc3)C(=O)Nc3ccccc32)cc1
inactive: NCI-H23 lung 41.5% and 54.4% | NCI-H226 lung 76.3% and 82.9% | NCI-H322M lung 33.1% and 33.7% | HOP-62 NSCLC 109% and 93.1% | NCI-H460 lung 104% | HOP-92 NSCLC 68.4% and 44.2% | A549/ATCC NSCLC 96.1% and 98% | 786-0 renal 107% and 93%
4.98% (active) and 17.2% (inactive): COLO 205 colon

CC1CCC(=O)N1c1ccc(N)cc1 (stereo not given)
inactive: NCI-H23 lung 103% | NCI-H226 lung 100% | NCI-H322M lung 96.4% | HOP-62 NSCLC 86.3% | NCI-H460 lung 106% | HOP-92 NSCLC 107% | A549/ATCC NSCLC 89.1% | 786-0 renal 106% | COLO 205 colon 104%

C#CCOC(=O)C(N)CS (stereo not given)
inactive: NCI-H23 lung 109% | NCI-H226 lung 99.9% | NCI-H322M lung 97.6% | HOP-62 NSCLC 93.2% | NCI-H460 lung 103% | HOP-92 NSCLC 93.9% | A549/ATCC NSCLC 118% | 786-0 renal 106% | COLO 205 colon 106%

NC(=O)Cc1nc(O)cc(=O)[nH]1
inactive: NCI-H23 lung 107% | NCI-H226 lung 99.1% | NCI-H322M lung 103% | HOP-62 NSCLC 81.6% | NCI-H460 lung 105% | HOP-92 NSCLC 91.7% | A549/ATCC NSCLC 89.8% | 786-0 renal 98.4% | COLO 205 colon 108%

Cn1c(N)c(N=O)c(=O)n(C)c1=O
inactive: NCI-H23 lung 96.2% | NCI-H226 lung 115% and 104% | NCI-H322M lung 113% and 88.7% | HOP-62 NSCLC 101% and 108% | NCI-H460 lung 111% and 102% | HOP-92 NSCLC 103% | 786-0 renal 108% and 103% | COLO 205 colon 107% and 117%

Cc1ccc([N+](=O)[O-])cc1Br
inactive: NCI-H23 lung 110% | NCI-H226 lung 98.4% | NCI-H322M lung 111% | HOP-62 NSCLC 89.4% | NCI-H460 lung 94.4% | HOP-92 NSCLC 106% | A549/ATCC NSCLC 77.6% | 786-0 renal 96.6% | COLO 205 colon 99.9%

CC(CN(C)C)CN1c2ccccc2Sc2ccccc21 (stereo not given)
inactive: NCI-H23 lung 88.9% and 86% and 86.6% | NCI-H226 lung 132% and 112% | NCI-H322M lung 73.1% and 83.9% and 65.2% | HOP-62 NSCLC 92.2% and 78.2% and 80.8% | NCI-H460 lung 95% and 94.3% and 93.5% | HOP-92 NSCLC 21.4% | A549/ATCC NSCLC 91.8% and 103% and 91.5% | 786-0 renal 59.5% and 45% and 69.1% | COLO 205 colon 48.4% and 84.5% and 85%
